The source of these data is PMC7862700, “An all-to-all approach to the identification of sequence-specific readers for epigenetic DNA modifications on cytosine”.

What all share (test): DAPPL (digital affinity profiling via proximity ligation, sequencing); 10 mM Tris-HCl pH 7.5, 50 mM NaCl, 1 mM DTT, 4% glycerol, room temperature, 30 min; GST-TFs on glutathione beads, 16-mer random dsDNA library, 0.1% formaldehyde crosslink after washing; high values mean tight binding
The target of assay [1] is T1, FEV (Homo sapiens, UniProt Q99581 1-238).
T1 sequence: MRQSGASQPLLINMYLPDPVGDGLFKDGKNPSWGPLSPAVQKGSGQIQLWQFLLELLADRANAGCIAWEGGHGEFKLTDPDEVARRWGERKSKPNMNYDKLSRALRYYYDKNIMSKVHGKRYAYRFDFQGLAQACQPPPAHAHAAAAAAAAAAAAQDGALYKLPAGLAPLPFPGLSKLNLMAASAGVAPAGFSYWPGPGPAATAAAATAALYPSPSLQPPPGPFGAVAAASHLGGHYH
The conditions noted are these: protein: recombinant; tags: N-terminal GST; dsDNA, one strand shown. The method, boiled down:
(§1)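 A tag-only sample was pooled with DNA-barcoded human transcription factors that had been expressed in yeast as GST fusions and captured on glutathione beads. The pools were incubated for 30 min at room temperature with 200 nmole of a random double-stranded 16-mer DNA library in Tris/NaCl/DTT/glycerol buffer, then washed, crosslinked with 0.1% formaldehyde, proximity-ligated (BsaI/T4 ligase, 1 h, 37 °C), PCR-amplified and sequenced on an Illumina NextSeq500. Binding signal is each hexamer's read frequency for a factor divided by its frequency for the tag-only sample.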

Assay [2] deals with ETV5 (Homo sapiens, UniProt P41161 1-510). The conditions noted are these: protein: recombinant; tags: N-terminal GST; dsDNA, one strand shown. Put shortly:
as §1

Assay [3] deals with HSF1 (Homo sapiens, UniProt Q00613 1-529). Conditions: protein: recombinant; tags: N-terminal GST; chain copies: 3; dsDNA, one strand shown. The method, boiled down:
as §1

In assay [4] the target is T2, SPIC (Homo sapiens, UniProt Q8N5J4 1-248).
T2 sequence: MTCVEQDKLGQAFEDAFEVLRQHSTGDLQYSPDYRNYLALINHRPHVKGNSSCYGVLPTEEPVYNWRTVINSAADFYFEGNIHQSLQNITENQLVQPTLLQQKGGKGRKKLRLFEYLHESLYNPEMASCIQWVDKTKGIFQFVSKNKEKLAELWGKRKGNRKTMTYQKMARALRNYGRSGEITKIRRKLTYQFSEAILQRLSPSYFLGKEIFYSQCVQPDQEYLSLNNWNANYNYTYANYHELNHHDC
Conditions: protein: recombinant; tags: N-terminal GST; dsDNA, one strand shown. Put shortly: as §1

Assay [5] has as its target ELF4 (Homo sapiens, UniProt Q99607 1-663). Conditions: protein: recombinant; tags: N-terminal GST; dsDNA, one strand shown. Put shortly: as §1
Assay [6] has as its target T3, ELK4 (Homo sapiens, UniProt P28324-2 1-405).
T3 sequence: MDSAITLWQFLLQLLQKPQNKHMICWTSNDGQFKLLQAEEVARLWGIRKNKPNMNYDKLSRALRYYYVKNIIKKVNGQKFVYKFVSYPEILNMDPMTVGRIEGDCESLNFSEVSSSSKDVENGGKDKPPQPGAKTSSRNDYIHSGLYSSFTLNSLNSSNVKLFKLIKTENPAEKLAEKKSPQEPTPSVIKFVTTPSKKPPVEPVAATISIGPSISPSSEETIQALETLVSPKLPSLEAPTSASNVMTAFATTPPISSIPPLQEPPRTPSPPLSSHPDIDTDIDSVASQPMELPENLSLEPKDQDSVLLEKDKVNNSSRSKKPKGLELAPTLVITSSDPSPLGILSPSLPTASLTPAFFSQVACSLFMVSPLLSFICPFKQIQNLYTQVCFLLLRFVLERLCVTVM
The conditions noted are these: protein: recombinant; tags: N-terminal GST; dsDNA, one strand shown. The method, boiled down:
as §1

Assay [7] addresses T4, ETV2 (Homo sapiens, UniProt O00321 1-342).
T4 sequence: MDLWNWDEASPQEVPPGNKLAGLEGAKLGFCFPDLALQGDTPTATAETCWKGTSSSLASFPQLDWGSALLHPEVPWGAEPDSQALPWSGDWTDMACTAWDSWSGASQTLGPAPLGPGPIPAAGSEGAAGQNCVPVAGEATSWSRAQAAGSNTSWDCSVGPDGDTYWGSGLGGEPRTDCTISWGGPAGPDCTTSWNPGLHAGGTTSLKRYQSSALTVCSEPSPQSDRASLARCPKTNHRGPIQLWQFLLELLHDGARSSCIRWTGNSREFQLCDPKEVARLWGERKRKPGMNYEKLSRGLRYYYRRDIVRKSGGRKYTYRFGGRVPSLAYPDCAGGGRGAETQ
Conditions: protein: recombinant; tags: N-terminal GST; dsDNA, one strand shown. Put shortly:
as §1

In assay [8] the target is T5, ELF3 (Homo sapiens, UniProt P78545 1-371).
T5 sequence: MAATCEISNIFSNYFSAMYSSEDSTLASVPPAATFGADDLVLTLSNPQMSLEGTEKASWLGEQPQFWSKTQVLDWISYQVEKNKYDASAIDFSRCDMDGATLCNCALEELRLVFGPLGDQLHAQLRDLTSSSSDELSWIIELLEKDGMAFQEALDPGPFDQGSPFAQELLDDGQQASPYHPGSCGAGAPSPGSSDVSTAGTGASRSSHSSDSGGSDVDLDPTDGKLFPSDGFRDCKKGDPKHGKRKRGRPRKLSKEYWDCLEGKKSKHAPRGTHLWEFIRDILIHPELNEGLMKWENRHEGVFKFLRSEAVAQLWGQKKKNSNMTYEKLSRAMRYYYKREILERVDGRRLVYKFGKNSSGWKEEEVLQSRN
Conditions: protein: recombinant; tags: N-terminal GST; dsDNA, one strand shown. The method, boiled down: as §1

Assay [9] deals with CRX (Homo sapiens, UniProt O43186 1-299). The conditions noted are these: protein: recombinant; tags: N-terminal GST; dsDNA, one strand shown. Put shortly: as §1
Assay [10] concerns the target ETV1 (Homo sapiens, UniProt P50549 1-477). The conditions noted are these: protein: recombinant; tags: N-terminal GST; dsDNA, one strand shown. Put shortly:
as §1

Assay [11] deals with T6, ERF (Homo sapiens, UniProt P50548 1-548).
T6 sequence: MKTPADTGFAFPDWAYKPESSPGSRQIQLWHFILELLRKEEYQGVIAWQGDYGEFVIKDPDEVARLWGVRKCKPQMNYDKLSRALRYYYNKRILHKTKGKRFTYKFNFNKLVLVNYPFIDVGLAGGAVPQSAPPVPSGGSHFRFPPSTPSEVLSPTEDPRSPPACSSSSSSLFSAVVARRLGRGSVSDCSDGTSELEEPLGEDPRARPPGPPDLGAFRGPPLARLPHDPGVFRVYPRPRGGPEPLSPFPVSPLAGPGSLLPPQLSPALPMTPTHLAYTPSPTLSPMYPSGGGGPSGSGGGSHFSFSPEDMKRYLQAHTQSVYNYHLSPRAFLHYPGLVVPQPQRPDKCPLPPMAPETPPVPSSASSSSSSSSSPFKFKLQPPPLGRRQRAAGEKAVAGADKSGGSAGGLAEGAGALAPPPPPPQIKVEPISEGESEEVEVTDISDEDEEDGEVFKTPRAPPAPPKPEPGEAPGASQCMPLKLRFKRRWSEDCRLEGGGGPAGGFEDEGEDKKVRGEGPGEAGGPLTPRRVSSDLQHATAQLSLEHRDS
The conditions noted are these: protein: recombinant; tags: N-terminal GST; dsDNA, one strand shown. The method, boiled down:
as §1

Assay [12] deals with T7, ETV3L (Homo sapiens, UniProt Q6ZN32 1-361).
T7 sequence: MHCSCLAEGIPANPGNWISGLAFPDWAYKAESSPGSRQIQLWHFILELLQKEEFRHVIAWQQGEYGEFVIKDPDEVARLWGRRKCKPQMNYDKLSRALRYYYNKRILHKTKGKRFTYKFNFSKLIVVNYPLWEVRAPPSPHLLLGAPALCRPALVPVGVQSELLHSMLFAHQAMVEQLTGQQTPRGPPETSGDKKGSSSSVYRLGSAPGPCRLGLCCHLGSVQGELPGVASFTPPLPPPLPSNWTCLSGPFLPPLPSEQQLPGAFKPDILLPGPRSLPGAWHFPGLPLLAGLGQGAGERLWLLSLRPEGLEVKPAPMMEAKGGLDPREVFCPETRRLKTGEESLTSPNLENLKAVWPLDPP
Conditions: protein: recombinant; tags: N-terminal GST; dsDNA, one strand shown. The method, boiled down: as §1

The target in assay [13] is T8, ETS2 (Homo sapiens, UniProt P15036 1-469).
T8 sequence: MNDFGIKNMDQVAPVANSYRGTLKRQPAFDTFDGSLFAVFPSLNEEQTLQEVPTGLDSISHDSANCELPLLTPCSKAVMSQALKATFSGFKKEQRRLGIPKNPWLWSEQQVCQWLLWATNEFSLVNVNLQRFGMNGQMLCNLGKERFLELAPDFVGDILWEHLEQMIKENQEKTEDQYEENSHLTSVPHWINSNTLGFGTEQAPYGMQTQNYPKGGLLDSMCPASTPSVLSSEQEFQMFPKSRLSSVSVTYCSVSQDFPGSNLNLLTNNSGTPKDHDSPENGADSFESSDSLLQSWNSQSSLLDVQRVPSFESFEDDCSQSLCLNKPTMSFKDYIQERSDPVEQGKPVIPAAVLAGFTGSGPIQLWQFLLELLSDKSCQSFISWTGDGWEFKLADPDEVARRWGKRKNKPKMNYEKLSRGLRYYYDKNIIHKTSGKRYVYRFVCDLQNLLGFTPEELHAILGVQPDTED
Conditions: protein: recombinant; tags: N-terminal GST; dsDNA, one strand shown. Put shortly: as §1

In assay [14] the target is T9, SPDEF (Homo sapiens, UniProt O95238 1-335).
T9 sequence: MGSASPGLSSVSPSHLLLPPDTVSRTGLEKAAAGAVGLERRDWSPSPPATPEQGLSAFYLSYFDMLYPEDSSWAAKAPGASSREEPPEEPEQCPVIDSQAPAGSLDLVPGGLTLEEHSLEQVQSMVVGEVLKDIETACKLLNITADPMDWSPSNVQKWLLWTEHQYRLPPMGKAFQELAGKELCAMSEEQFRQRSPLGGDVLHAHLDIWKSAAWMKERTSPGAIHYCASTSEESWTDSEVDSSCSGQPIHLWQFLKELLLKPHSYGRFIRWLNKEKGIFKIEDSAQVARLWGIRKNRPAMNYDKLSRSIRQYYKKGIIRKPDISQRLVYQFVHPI
Conditions: protein: recombinant; tags: N-terminal GST; dsDNA, one strand shown. Put shortly:
as §1

The target in assay [15] is T10, ETV7 (Homo sapiens, UniProt Q9Y603 1-341).
T10 sequence: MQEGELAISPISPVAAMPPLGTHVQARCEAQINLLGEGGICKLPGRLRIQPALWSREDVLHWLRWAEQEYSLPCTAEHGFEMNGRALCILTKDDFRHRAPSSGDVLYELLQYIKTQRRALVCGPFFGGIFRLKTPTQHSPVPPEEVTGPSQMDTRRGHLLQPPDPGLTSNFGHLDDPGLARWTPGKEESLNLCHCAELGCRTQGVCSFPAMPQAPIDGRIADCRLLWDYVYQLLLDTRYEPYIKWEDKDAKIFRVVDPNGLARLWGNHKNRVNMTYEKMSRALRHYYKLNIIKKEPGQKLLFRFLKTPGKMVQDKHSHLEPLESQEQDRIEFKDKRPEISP
Conditions: protein: recombinant; tags: N-terminal GST; dsDNA, one strand shown. The method, boiled down: as §1

The target in assay [16] is T11, ELF5 (Homo sapiens, UniProt Q9UKW6-2 1-255).
T11 sequence: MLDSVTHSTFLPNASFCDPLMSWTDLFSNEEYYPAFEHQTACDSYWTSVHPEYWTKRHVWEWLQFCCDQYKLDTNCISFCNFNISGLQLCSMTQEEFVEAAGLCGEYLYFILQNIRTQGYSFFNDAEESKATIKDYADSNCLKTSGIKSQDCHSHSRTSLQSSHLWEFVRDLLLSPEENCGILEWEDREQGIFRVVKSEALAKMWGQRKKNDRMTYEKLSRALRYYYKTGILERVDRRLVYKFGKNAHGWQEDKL
The conditions noted are these: protein: recombinant; tags: N-terminal GST; dsDNA, one strand shown. Put shortly: as §1

Assay [17] concerns the target T12, ETV3 (Homo sapiens, UniProt P41162-2 1-143).
T12 sequence: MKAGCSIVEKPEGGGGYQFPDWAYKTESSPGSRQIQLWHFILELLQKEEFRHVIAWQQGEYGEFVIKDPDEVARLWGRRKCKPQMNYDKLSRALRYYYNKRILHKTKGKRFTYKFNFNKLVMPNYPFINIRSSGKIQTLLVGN
The conditions noted are these: protein: recombinant; tags: N-terminal GST; dsDNA, one strand shown. The method, boiled down: as §1

Assay [18] addresses ETV6 (Homo sapiens, UniProt P41212 1-452). Conditions: protein: recombinant; tags: N-terminal GST; dsDNA, one strand shown. Put shortly: as §1

ETV1, sequence (P50549 whole entry): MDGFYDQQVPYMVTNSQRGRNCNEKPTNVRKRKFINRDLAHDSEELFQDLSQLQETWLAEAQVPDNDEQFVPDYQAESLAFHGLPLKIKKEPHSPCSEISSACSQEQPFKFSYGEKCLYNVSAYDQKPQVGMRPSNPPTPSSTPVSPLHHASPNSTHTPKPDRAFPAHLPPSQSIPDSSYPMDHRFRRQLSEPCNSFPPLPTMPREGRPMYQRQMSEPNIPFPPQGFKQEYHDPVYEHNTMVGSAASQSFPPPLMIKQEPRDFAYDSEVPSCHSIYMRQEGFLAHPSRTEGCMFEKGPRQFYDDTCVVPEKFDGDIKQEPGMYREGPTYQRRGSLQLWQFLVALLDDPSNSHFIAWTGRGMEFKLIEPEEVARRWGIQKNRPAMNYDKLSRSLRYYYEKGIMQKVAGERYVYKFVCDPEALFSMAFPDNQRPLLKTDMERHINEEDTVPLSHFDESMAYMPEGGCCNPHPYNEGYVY
ETV6, sequence (P41212 whole entry): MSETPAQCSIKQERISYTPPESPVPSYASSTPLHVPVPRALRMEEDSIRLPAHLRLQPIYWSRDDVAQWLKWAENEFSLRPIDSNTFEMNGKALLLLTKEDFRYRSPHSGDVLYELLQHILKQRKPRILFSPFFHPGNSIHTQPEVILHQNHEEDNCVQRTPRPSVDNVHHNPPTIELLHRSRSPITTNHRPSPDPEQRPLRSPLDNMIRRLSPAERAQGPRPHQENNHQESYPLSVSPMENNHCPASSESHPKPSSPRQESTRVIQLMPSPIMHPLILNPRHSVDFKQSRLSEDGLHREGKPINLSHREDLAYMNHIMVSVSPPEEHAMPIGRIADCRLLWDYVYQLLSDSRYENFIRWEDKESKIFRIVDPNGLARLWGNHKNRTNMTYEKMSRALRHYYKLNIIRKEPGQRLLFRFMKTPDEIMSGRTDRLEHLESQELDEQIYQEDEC
CRX, sequence (O43186 whole entry): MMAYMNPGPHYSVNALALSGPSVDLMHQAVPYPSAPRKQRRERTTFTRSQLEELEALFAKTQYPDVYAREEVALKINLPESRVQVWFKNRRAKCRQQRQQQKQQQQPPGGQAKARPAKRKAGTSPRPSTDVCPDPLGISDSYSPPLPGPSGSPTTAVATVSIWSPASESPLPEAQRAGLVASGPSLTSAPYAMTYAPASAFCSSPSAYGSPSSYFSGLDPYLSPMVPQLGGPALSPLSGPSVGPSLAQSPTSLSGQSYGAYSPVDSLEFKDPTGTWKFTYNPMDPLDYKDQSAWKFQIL
ETV5, sequence (P41161 whole entry): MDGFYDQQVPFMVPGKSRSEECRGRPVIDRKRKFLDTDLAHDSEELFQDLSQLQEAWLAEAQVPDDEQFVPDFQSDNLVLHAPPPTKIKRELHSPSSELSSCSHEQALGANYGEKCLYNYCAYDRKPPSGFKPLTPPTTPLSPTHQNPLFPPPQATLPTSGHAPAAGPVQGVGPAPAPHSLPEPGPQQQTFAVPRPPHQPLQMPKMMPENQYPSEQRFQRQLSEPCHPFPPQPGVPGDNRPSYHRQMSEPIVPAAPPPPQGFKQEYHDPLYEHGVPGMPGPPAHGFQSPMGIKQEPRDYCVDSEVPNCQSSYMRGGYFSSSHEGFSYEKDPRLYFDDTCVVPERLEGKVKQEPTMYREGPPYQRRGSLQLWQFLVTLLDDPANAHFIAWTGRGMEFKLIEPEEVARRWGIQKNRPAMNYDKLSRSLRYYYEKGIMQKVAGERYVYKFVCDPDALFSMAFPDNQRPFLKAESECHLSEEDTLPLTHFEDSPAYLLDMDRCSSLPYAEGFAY
ELF4, sequence (Q99607 whole entry): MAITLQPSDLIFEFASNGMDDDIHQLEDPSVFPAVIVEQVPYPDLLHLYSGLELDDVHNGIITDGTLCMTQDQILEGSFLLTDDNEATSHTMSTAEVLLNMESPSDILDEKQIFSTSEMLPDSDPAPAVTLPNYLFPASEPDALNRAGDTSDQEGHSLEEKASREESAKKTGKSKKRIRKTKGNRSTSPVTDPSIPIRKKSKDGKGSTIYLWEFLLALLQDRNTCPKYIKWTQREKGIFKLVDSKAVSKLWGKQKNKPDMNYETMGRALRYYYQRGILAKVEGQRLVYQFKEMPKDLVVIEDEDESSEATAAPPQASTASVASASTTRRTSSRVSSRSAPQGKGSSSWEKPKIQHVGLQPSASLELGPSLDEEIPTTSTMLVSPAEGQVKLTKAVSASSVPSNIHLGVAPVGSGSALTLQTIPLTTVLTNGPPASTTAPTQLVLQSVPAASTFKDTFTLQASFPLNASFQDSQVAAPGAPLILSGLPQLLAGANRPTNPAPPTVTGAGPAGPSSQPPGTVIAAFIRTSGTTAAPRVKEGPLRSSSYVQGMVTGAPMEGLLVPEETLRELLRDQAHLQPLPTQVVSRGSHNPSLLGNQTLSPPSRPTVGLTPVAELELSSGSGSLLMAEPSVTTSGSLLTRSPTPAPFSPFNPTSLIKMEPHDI
HSF1, sequence (Q00613 whole entry): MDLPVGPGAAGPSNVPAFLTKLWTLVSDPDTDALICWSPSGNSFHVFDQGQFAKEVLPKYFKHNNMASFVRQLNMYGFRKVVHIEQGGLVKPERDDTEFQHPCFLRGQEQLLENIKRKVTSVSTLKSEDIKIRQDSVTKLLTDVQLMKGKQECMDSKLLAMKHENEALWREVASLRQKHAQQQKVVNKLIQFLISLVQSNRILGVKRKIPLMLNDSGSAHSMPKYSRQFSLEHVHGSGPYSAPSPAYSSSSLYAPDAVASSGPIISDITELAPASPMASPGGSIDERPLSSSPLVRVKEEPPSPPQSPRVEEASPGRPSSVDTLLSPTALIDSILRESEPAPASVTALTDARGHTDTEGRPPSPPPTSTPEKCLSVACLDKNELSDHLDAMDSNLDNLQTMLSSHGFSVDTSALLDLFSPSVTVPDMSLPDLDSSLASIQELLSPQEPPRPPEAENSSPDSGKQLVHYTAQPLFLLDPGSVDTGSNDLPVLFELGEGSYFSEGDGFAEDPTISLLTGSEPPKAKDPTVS

With AAGATT, the binding signal in [1] is 1.06 fold enrichment (6-mer frequency, TF over GST control); in [2], 1.25 fold enrichment (6-mer frequency, TF over GST control); in assay [3] it was 2.11 fold enrichment (6-mer frequency, TF over GST control); in [4], 1.12 fold enrichment (6-mer frequency, TF over GST control); in [5], 1.22 fold enrichment (6-mer frequency, TF over GST control); in assay [6], 1.35 fold enrichment (6-mer frequency, TF over GST control). Besides, the binding signal in assay [7] was 1.16 fold enrichment (6-mer frequency, TF over GST control); in assay [8], 1.08 fold enrichment (6-mer frequency, TF over GST control); in assay [9], 2.4 fold enrichment (6-mer frequency, TF over GST control); in [10] it was 1.18 fold enrichment (6-mer frequency, TF over GST control); in assay [11], 1.1 fold enrichment (6-mer frequency, TF over GST control); in assay [12] it was 1.18 fold enrichment (6-mer frequency, TF over GST control). In addition, the binding signal is 1.18 fold enrichment (6-mer frequency, TF over GST control) in assay [13]; 1.16 fold enrichment (6-mer frequency, TF over GST control) in assay [14]; 1.16 fold enrichment (6-mer frequency, TF over GST control) in [15]; 1.14 fold enrichment (6-mer frequency, TF over GST control) in [16]; 1.14 fold enrichment (6-mer frequency, TF over GST control) in assay [17]; 1.19 fold enrichment (6-mer frequency, TF over GST control) in assay [18].
